Consider 3 molecules from PubChem BioAssay (NCATS).

Structures are written as SMILES. Results filed as inconclusive are left out. Entries that show only a call come without a potency. Values without a mark were called inactive. Active and inactive are the calls of the source. Calls follow the shape of the dose curve; as a rule, active = well fitted inhibition curve with a large enough effect; inconclusive = small, poorly fitted or top-dose-only effect; inactive = no such curve, though single readings can be large or run the other way.

The nature of this assay: Tertiary RLuc qRT-PCR qHTS assay for Zika virus inhibitors (AID 1347169). Also: top concentration of the series differs between compounds; nearly all actives have a fitted effect of over 55% in size. To be noted: infected Vero cells, reporter luminescence, 48-72 h; series mostly up to 45.9 µM. The method, boiled down:
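Vero cells (1,000 per well) plated overnight at 37 degrees C, treated with compound in DMSO, then infected with recombinant ZIKV-RLuc (Cambodian) at MOI 1-2 for 48-72 hrs. Live-cell Renilla luciferase substrate added; luminescence read after 1-1.5 hrs.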
Background: In qPCR the cycle at which signal appears reflects the starting amount.
For `CN(C)c1cc(NC(=O)CNC(C)(C)C)c(O)c2c1C[C@@H]1C[C@H]3[C@H](N(C)C)C(=O)C(C(N)=O)=C(O)[C@@]3(O)C(=O)C1=C2O`, the Potency entry was “inactive”.

For the molecule `O=c1c(O)c(-c2ccc(O)cc2)oc2cc(O)cc(O)c12`, the activity change, negative = inhibition is 13.5% [at 0.997 µM].

For the molecule `O=C(O)c1c(Cl)c(Cl)c(Cl)c(Cl)c1-c1c2cc(I)c(=O)c(I)c-2oc2c(I)c(O)c(I)cc12`, the Potency result was “inactive”.
